# Compound activity as filed in PubChem.
# Compounds with a hit are over-represented: about 10% of the library has one in this group of screens.
# JMJD2A Tudor: qHTS Assay for Inhibitors of JMJD2A-Tudor Domain; Lysine-specific demethylase 4A (Homo sapiens), O75164; AlphaScreen JMJD2A-Tudor / H3K4me3 peptide binding; Potency, µM (titrated, usually from 114 µM), for inactives: at the highest dose activity change, negative = inhibition, usual class: inhibitors; hit rate 4.4% among 390,000; AID 504339, 2011; further: potency means the concentration at half of the fitted maximal effect; on the % scale 0 is the no-effect control and ±100 the full control effect; nearly all actives have a fitted effect of over 50% in size
# Target sequence (O75164 whole entry, looked up, the tested form may be a part): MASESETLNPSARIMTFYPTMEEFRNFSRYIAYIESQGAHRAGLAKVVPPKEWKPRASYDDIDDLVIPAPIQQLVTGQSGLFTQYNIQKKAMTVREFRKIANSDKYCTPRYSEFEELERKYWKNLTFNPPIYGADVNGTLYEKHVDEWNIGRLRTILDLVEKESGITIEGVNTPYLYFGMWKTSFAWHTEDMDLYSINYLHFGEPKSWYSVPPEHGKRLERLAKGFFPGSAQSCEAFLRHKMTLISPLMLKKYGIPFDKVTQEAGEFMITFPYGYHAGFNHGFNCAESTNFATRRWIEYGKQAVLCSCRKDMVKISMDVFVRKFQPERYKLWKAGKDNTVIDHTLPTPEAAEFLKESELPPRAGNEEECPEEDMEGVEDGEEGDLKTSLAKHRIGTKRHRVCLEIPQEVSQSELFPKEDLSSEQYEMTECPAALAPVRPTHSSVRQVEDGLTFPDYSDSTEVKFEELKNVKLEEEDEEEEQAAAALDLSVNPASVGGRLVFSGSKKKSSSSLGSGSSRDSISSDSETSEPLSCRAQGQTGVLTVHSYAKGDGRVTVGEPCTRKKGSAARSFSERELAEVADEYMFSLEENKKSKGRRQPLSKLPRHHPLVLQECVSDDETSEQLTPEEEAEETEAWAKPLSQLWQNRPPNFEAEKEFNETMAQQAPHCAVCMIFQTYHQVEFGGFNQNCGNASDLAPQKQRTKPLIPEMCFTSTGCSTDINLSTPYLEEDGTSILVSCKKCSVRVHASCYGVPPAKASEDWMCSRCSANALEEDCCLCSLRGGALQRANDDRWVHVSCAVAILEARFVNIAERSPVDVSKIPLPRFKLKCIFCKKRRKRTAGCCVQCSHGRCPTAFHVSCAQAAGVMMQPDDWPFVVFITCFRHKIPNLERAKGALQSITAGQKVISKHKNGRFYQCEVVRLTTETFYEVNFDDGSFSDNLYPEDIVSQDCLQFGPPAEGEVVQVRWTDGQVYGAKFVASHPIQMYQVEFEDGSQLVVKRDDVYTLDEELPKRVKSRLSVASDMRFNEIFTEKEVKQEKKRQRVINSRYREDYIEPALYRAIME
# G9a block: qHTS Assay for Inhibitors of Histone Lysine Methyltransferase G9a; hit rate 8.8% among 350,000; Potency, µM (highest dose often 102 µM), inactives show at the highest dose activity, negative = inhibition, most hits filed as inhibitors; G9a H3K9 monomethylation, AlphaScreen, 2 h; Histone-lysine N-methyltransferase EHMT2 (Homo sapiens), Q96KQ7; further: potency means the concentration at half of the fitted maximal effect; on the % scale 0 is the no-effect control and ±100 the full control effect; nearly all actives have a fitted effect of over 75% in size
#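 Enzyme 20 nM + cpd, 15 min RT; add b-H3K9 pep 500 nM / SAM 20 uM; 2 h RT; anti-H3K9me1 Ab 0.5 ug/mL + SA donor / anti-rabbit acceptor beads 20 ug/mL each, 10 min; AlphaScreen read.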
# Six1-Eya2 inh: qHTS Assay for Inhibitors of the Six1/Eya2 Interaction; Homeobox protein SIX1 (Homo sapiens) + Protein phosphatase EYA2 (Homo sapiens), …; AlphaScreen GST-Six1/His-Eya2 binding, biochemical; hits give low values; activity change, % (concentration not given with the values); hit rate 0.56% among 360,000; in the data active means activity change below about -65%; inconclusive means mostly about -30% to -63%; further: on the % scale 0 is the no-effect control and ±100 the full control effect
#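 Compounds are tested against tagged Six1 and Eya2 proteins bridged by glutathione donor and nickel acceptor beads; after a one-hour incubation at 37 °C without light, AlphaScreen emission is recorded.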
# BAZ2B block: qHTS Assay for Inhibitors of BAZ2B; Bromodomain adjacent to zinc finger domain protein 2B (Homo sapiens), Q9UIF8; AlphaScreen BAZ2B-H3K14Ac peptide displacement; hit rate 4.4% among 360,000; Potency, µM (titrated, usually from 114 µM), inactives show top-dose activity change, negative = inhibition, actives largely listed as inhibitors; further: potency means the concentration at half of the fitted maximal effect; on the % scale 0 is the no-effect control and ±100 the full control effect; nearly all actives have a fitted effect of over 60% in size
#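 BAZ2B 50 nM plus b-H3(5-23)K14Ac 50 nM, PBS pH 7.4/0.01% Tween-20, 30 min RT; compound added (max 110 uM), 30 min RT; streptavidin donor/Ni-chelate acceptor beads 10 ug/mL final, 20 min dark; AlphaScreen read.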
# CtBP-E1A blk: qHTS Assay for Inhibitors of the CtBP/E1A Interaction. CtBP / adenovirus E1A interaction (AlphaScreen). AlphaScreen GST-E1A/His-CtBP binding, 1536-well; hits give low values. activity change, % (concentration not given with the values). hit rate 0.49% among 340,000; in the data active means activity change below about -65%; inconclusive means mostly about -30% to -63%; further: on the % scale 0 is the no-effect control and ±100 the full control effect
#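 Homogeneous bead-based format: GST-tagged E1A captured on glutathione donor beads, His-tagged CtBP on nickel acceptor beads; compounds precede bead addition by 2 h at 37 °C.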
# HP1b chromo inh: HTS for Inhibitors of HP1-beta Chromodomain Interactions with Methylated Histone Tails. Chromobox protein homolog 1 (Homo sapiens), P83916. AlphaScreen HP1-beta / biotin-H3K9me3 peptide binding. Potency, µM (series often up to 114 µM), inactives show at the highest dose activity change, negative = inhibition, hits mostly inhibitors. hit rate 0.56% among 390,000; further: potency means the concentration at half of the fitted maximal effect; nearly all actives have a fitted effect of over 70% in size
#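 HP1-beta protein (50 nM final) preincubated 30 min at room temperature with biotinylated H3(1-18)K9me3 peptide (50 nM) in PBS pH 7.4, 0.01% Tween-20, then compound added for 30 min. AlphaScreen streptavidin donor/nickel chelate acceptor beads (10 ug/mL final), 30 min dark, luminescence read.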
# Active calls of the source: *; ? = inconclusive; . = no result given; [ ] = another dose, or the depositor's remark. Unless noted, the call rests on the fitted dose curve; in most records, active means well fitted inhibition curve with a large enough effect; inconclusive means small, poorly fitted or top-dose-only effect; inactive means no such curve, though single readings can be large or run the other way.
SMILES,JMJD2A Tudor,G9a block,Six1-Eya2 inh,BAZ2B block,CtBP-E1A blk,HP1b chromo inh
O=C(CNC(=O)c1cccc2ccccc12)OC(C(=O)Nc1cc(C(F)(F)F)ccc1Cl)c1ccccc1 (stereo not drawn),-10.3%,.,.,.,.,.
COc1cc(SC)ccc1C(=O)Nc1ccc2c(c1)OCCO2,-14.5%,50.1µM*,-4.2,-22.4%,-4.6,3.4%
COc1cccc(NC(=S)/C(=C(\[O-])c2ccc([N+](=O)[O-])cc2)[n+]2ccccc2)c1,-17.6%[11.4 µM],44.7µM*,0.0,50.1µM*,0.1,-9.2%
N#CC(=Nc1cccc(F)c1)C1=C(O)c2ccccc2C1=O,.,.,-2.9,.,0.6,.
CCOc1cccc(C(=O)NC(=S)Nc2ccc(N3CCN(CC)CC3)cc2)c1,56.2µM*,14.1µM*,-13.8,35.5µM*,-0.8,?
CCCOc1cccc(C2/C(=C(/O)c3ccc(F)cc3)C(=O)C(=O)N2CCN(C)C)c1 (stereo not drawn),79.4µM*,?,3.0,-3.0%,-4.0,-2.7%
Nc1nc(-c2cccs2)c(NC(=O)c2ccccc2)s1,?,7.94µM*,-5.8,?,8.3,-33.8%
COc1ccc(OC)c(NC(=O)C(C)n2c(=O)cc(C)c3c(C)nn(-c4ccccc4)c32)c1 (stereo not drawn),-5.0%,-0.3%[59 µM],.,-9.6%,.,2.8%
O=C(Nc1ccccc1N1CCCC1)c1ccc2c(c1)OCO2,-16.8%[57.1 µM],44.7µM*,-3.2,-39.0%,-9.9,21.8%
O=C(COC(=O)c1ccc(Br)o1)Nc1ncc([N+](=O)[O-])s1,?,3.16µM*,-27.5,?,3.6,-20.2%
CN(C)S(=O)(=O)c1cccc(NC(=O)COC(=O)/C=C/c2ccco2)c1,?,?,-2.9,?,0.4,?
CCN(Cc1nc2ccccc2c(=O)[nH]1)Cc1nc2cc(OC)c(OC)cc2c(=O)[nH]1,10.8%,20.2%[12.7 µM],-18.4,8.6%,-18.3,29.9%
O=C(c1ccccc1)c1cccc2ccccc12,125.9%,.,12.1,.,53.6,114.0%
Cc1ccc(N2CC(C(=O)Nc3ccc(N(C)C)cc3)CC2=O)cc1C (stereo not drawn),56.2µM*,-30.2%[12.7 µM],-18.5,?,-1.8,-5.7%
O=C(Cn1nnc2ccccc2c1=O)NCCc1ccc(F)cc1,.,2.1%[59 µM],.,-28.7%,.,.
COC(=O)/C(=N/Nc1ccccc1)N1CCCc2ccccc21,?,44.7µM*,-15.2,-37.5%,?,1.2%
COCCn1c(-c2ccccc2)c(C)n2c3c(=O)n(C)c(=O)n(C)c3nc12,-25.4%,-20.8%[59 µM],.,?,.,22.5%
Cc1csc(N2CCCC2c2nc3cc(Cl)c(N4CCCCC4)cc3n2CCOCCO)n1 (stereo not drawn),?,.,-7.1,.,-1.4,-5.7%
CSc1ccccc1NC(=O)C(C)N(C)CC(=O)N1CCN(Cc2ccccc2)CC1 (stereo not drawn),10µM*,.,-3.5,.,-1.4,?
CCN(CC)C(=S)SC1=CCS(=O)(=O)C1,3.0%[11.4 µM],20µM*,17.9,.,.,45.4%
Cc1cccc(NC(=O)C(NS(=O)(=O)c2cccc3nsnc23)c2ccccc2)c1C (stereo not drawn),2.3%,5.6%[59 µM],.,.,.,48.9%
CC1CN(S(=O)(=O)c2ccc(C(=O)Nc3nnc(-c4ccco4)o3)cc2)CC(C)O1 (stereo not drawn),-25.9%,?,-10.2,?,0.8,50.8%
O=C(Cn1cc(S(=O)(=O)Cc2cccc(Cl)c2)c2ccccc21)NCc1ccccc1Cl,-14.5%,2.7%[59 µM],.,-1.6%,.,13.3%
CCOC(=O)c1ccccc1NC(=O)N1CCC(CN2CCOCC2)CC1,-24.4%,3.7%[59 µM],.,1.1%,.,1.8%
COc1ccc(-c2[nH]c(-c3ccc(C)cc3)nc2SCC(=O)Nc2nccs2)cc1,?,44.7µM*,-13.6,?,-12.1,?
SMILES,JMJD2A Tudor,G9a block,Six1-Eya2 inh,BAZ2B block,CtBP-E1A blk,HP1b chromo inh
COc1ccc(C2NCCc3c2[nH]c2ccccc32)cc1CSc1nc2ccccc2s1 (stereo not drawn),25.1µM*,8.91µM*,-13.1,44.7µM*,-26.3,?
O=C(NCc1ccncc1)C(=O)C1C(=O)Nc2ccccc21 (stereo not drawn),?,-48.5%,5.1,?,-7.1,-4.2%
CC(C)(C)OC(=O)N1CCC(c2c(C(=O)NCCN3CCOCC3)cnn2-c2cccc(F)c2)CC1,-15.9%,1.2%[59 µM],.,9.1%[57.1 µM],.,28.3%
Cc1ccc(NC(=O)Cn2cc(C(=O)C3CCCCC3)c3ccccc32)cc1,-13.1%,-7.3%[59 µM],.,-20.5%,.,26.1%
Cc1cccc(OCc2nc(CC(=O)Nc3ccc(C)c(C)c3)cs2)c1,-0.7%,2.0%[59 µM],.,-6.6%,.,46.2%
CNC(=O)/C=C1\NC(C)(C)Cc2c1ccc1ccccc21,-31.1%,17.7%[12.7 µM],3.6,-7.0%,-0.2,26.7%
CC(=O)Nc1cccc(/C(C)=N\NC(=O)c2ccc(Cn3nc([N+](=O)[O-])c(Cl)c3C)o2)c1,50.1µM*,-0.3%[2.33 µM],-9.7,-3.1%,-14.7,-7.2%
CC(Oc1ccccc1Cl)C(=O)Nc1ccc(S(=O)(=O)Nc2nccs2)cc1 (stereo not drawn),?,56.2µM*,-11.7,-8.6%,-23.2,-20.7%
Cn1cccc1CC(=O)N/N=C\c1cccs1,-21.6%,.,-4.9,50.1µM*,-25.3,6.4%
COc1ccc(CCNC(=O)CCc2cc(OC)c(OC)c(OC)c2)cc1,7.0%,3.2%,-2.8,-1.7%,.,59.4%
COc1cc(Cl)c(C)cc1NC(=O)c1nn(C)c2c1CSc1ccccc1-2,-2.0%,-29.1%[59 µM],.,-12.2%,.,55.0%
O=C(O)C1CC=CCC1C(=O)Nc1cccc([N+](=O)[O-])c1 (stereo not drawn),-9.5%,?,1.6,89.1µM*,.,30.0%
O=C(CCC(=O)N(CC(=O)NC1CCCC1)Cc1ccc2c(c1)OCO2)Nc1nccs1,.,5.6%,.,-0.8%,.,.
CCN(CC)c1ccc(/C=N/N=C(c2ccccc2)c2ccccc2)c(O)c1,?,?,-27.4,?,?,-18.9%
C/C(=C/CCC(C)C1CCC2(C)C3CCC4C(C)(C)C(=O)CCC4(C)C3=CCC12C)C(=O)O (stereo not drawn),.,4.8%[59 µM],.,50.1µM*,.,.
CNCCCOc1ccc(Cl)cc1C(C)(C)C,44.7µM*,14.1µM*,3.8,31.6µM*,-3.1,?
CC(Oc1ccc(Cl)cc1)C(=O)Nc1ccc(S(=O)(=O)Nc2nccs2)cc1 (stereo not drawn),-18.5%,-2.1%[59 µM],0.7,-18.8%,-11.5,-3.5%
Cn1c(CSCc2ccc(Cl)cc2)n[nH]c1=S,?,10µM*,-8.0,-21.7%,-17.7,5.7%
CCCNC(=O)c1c(NC(=O)c2ccccc2)sc2c1CCC(C(C)(C)C)C2 (stereo not drawn),16.6%,-1.9%[59 µM],.,-5.9%,.,55.9%
COc1cccc2sc(N(CCN(C)C)C(=O)c3ccc4c(c3)CCCC4)nc12,?,?,?,?,-26.3,-19.1%
